Data on 40 molecules can be found in PubChem BioAssay (Tox21).

Records with an inconclusive call do not appear. A number with no mark means an inactive call. The source made the active and inactive calls. Calls come from the whole dose curve; as a rule, active = well fitted inhibition curve with a large enough effect in the repeat runs; inconclusive = weak or mixed curves; inactive = flat fitted curve, though single readings scatter.
% is set by controls: 0 for no effect and ±100 for the full control effect; potency is the fitted concentration of half-maximal effect.

The assay can be described thus: qHTS assay to identify small molecule HDAC inhibitors (AID 1259364). For activity change, negative = inhibition: top concentration of the series differs between compounds. Note: nearly all actives have a fitted effect of over 45% in size. As to conditions: HCT-116 HDAC-Glo I/II luminescence, 2 h; series mostly up to 92.4 µM; activity change, negative = inhibition: at the top concentration. An excerpt:
U.S. Tox21 Program National Center for Advancing Translational Sciences [NCATS] NIH Chemical Genomics Center [NCGC] U.S. Environmental Protection Agency [EPA] National Institutes of Environmental Health Sciences [NIEHS] National Toxicology Program [NTP] U.S. Food and Drug Administration [FDA] Tox21 Assay Overview: Histone deacetylases (HDACs) are a group of epigenetic enzymes that regulate gene expression by histone deacetylation. HDACs are capable of introducing epigenetic modifications and such aberrations contribute to the onset and progression of several human diseases, thus making HDACs a popular therapeutic target. For identifying endogenous class I/II HDAC inhibitors a homogenous, luminogenic HDAC I/II cell based assay was used to measure the relative activity of class I and II HDACs from cells. Wild type HCT-116 cells were used to screen Tox21 libraries for identifying class I/II HDAC inhibitors.
Tox21 Assay Protocol Summary: HCT-116 cells were dispensed at 1,500 per well in 5uL of culture medium into white solid bottom 1536-well plates (Greiner Bio-One, Monroe, NC) using a Multidrop Combi (Thermo Scientific, Waltham, MA) dispenser. The assay plates were incubated at 37 C and 5% CO2 for an overnight, and then 23nL of compounds dissolved in DMSO and positive control were transferred using a Pintool station (Wako, San Diego, CA). The assay plates were incubated at 37C and 5% CO2 for 2hr. After compound treatment, 4uL of HDAC-Glo reagent (Promega Corporation, Madison, WI) was added to each well of the assay plates using Flying Reagent Dispenser (FRD, Aurora Discovery, San Diego, CA) and incubated the assay plates at room temperature for 30min. The luminescence signal was quantified using a ViewLux plate reader (Perkin Elmer, Shelton, CT).
For `CN1C(=O)CN=C(c2ccccc2)c2cc([N+](=O)[O-])ccc21`, the “activity change, negative = inhibition” value is 8.89% [at 42.5 µM].
Still for that read-out and setting: next, `COc1cc(C[C@@H](C)N)c(OC)cc1Br`: 0.13%.
Same read-out and setting: next, `O=S(=O)(Cl)Cl`: 0.309%.
As for `CC1(C)[C@H](C(=O)O[C@H](C#N)c2cccc(Oc3ccccc3)c2)[C@@H]1C=C(Br)Br`, the Potency entry was “inactive”.
On to `CC(C)(C)CC(C)(C)c1ccc(O)cc1`, for which the “activity change, negative = inhibition” value was -2.15% [at 42.5 µM].
As for `Nc1c(Br)cc(Br)c2c1C(=O)c1ccccc1C2=O`, the activity change, negative = inhibition was -14.9% [at 19 µM].
The same measure, in the same setting: with `Cc1ncc(C[n+]2csc(CCO)c2C)c(N)n1` the figure was -10.2%.
`O=C(O)CCCOc1ccc(Cl)cc1Cl`: the Potency entry was “inactive”.
On to `CCOC(=O)NC(O)C(Cl)(Cl)Cl` (stereo not given), for which the “activity change, negative = inhibition” value was 1.97% [at 42.5 µM].
`CCCN(CCC)c1c([N+](=O)[O-])cc(C(C)C)cc1[N+](=O)[O-]`: the Potency entry is “inactive”.
For `CON(C)C(=O)Nc1ccc(Cl)cc1`, the Potency was 27.3 µM (active).
In the case of `COc1ccccc1N1CCNCC1`, the “activity change, negative = inhibition” value was -0.274% [at 42.5 µM].
Take `CCCCC(CC)COC(=O)c1c(Br)c(Br)c(Br)c(Br)c1C(=O)OCC(CC)CCCC` (stereo not given): the “activity change, negative = inhibition” value is 5.26% [at 42.5 µM].
`CCOP(=S)(OCC)Oc1ccc(S(C)=O)cc1` (stereo not given): the “activity change, negative = inhibition” value is -3.71%.
Turning to `Nc1cccc2ccccc12`, the Potency result was “inactive”.
Regarding `C=CCc1ccccc1O`, the “activity change, negative = inhibition” value is 2.38%.
Same read-out and setting: next, `CCCC[N+](CCCC)(CCCC)CCCC`: 1.36%; `COC(=O)Cc1ccccc1`: 1.49%.
The same measure, in the same setting: with `C=CCSSCC=C` the figure was 4.75%.
As to `CCCCCCCCCCCC[N+](C)(C)CCOc1ccccc1`, the Potency result is “inactive”.
For `CC(O)CN1CCN(CC(=O)[O-])CCN(CC(=O)[O-])CCN(CC(=O)[O-])CC1.[Gd+3]` (stereo not given), the “activity change, negative = inhibition” value was 6.68% [at 42.5 µM].
`CC(Oc1cccc(Cl)c1)C(=O)O` (stereo not given): the “activity change, negative = inhibition” value was 2.85%.
Same read-out and setting: next, `O=[N+]([O-])c1cc(Cl)c(Cl)cc1Cl`: 1.33%; `CCNC(=O)NC(=O)/C(C#N)=N/OC`: 15%.
The same measure, in the same setting: with `CCCC1CCCCN1` (stereo not given) the figure was 10% [at 42.5 µM].
Turning to `CN(C)C(=O)Nc1cccc(OC(=O)NC(C)(C)C)c1`, the “activity change, negative = inhibition” value is 0.0008%.
Still for that read-out and setting: next, `O=C(Cc1ccccc1)OCCc1ccccc1`: -1.74%; `O=C(O)C(F)(F)C(F)(F)C(F)(F)C(F)(F)C(F)(F)F`: -10.6%.
Still for that read-out and setting: next, `O=C(O)C(F)(F)C(F)(F)C(F)(F)C(F)(F)C(F)(F)C(F)(F)C(F)(F)C(F)(F)F`: 5.89%.
In the case of `O=C(Cc1ccccc1)c1ccccc1`, the Potency is 27.3 µM (active).
Take `CCOP(=S)(OCC)SCSc1cc(Cl)ccc1Cl`: the “activity change, negative = inhibition” value was -3.37%.
Still for that read-out and setting: with `C[N+]1(CCF)[C@@H]2CC[C@H]1CC(OC(=O)C(O)(c1ccccc1)c1ccccc1)C2` (stereo not given in full) the figure was 12.6% [at 42.5 µM].
On to `c1ccc2c(c1)sc1ccccc12`, for which the Potency entry was “inactive”.
On to `CCCCCCCCCCCCCCCl`, for which the “activity change, negative = inhibition” value is -6.81%.
The same measure, in the same setting: with `C=CCOCC1CO1` (stereo not given) the figure was 5.8%.
In the case of `CN(C1CCCCC1)C1CCCCC1`, the “activity change, negative = inhibition” value was 0.353%.
In the case of `O=C(CCl)CCl`, the Potency result was “inactive”.
With `CCC1(C2=NCCN2)Cc2ccccc2O1` (stereo not given), the “activity change, negative = inhibition” value was -2.56% [at 42.5 µM].
Same read-out and setting: with `NCCc1cc(O)c(O)cc1O` the figure was 0.0763% [at 42.5 µM]; with `Clc1ccc2ccccc2c1`, 0.613%.
